Laboratory results as given in ChEMBL document CHEMBL3988442, “University of Dundee, Small-Polar-MMV Screening Library” (2021).
Among all 48,000 compounds or so, about 13,000 (27%) showed an effect of 50% or more. This is one part of the list.

Each compound was assayed on Wolbachia pipientis (assay: Anti-Wolbachia Cell-Based Screen). Conditions: 5 µM.
Type: functional
Parameters: scale not given: in the data most compounds retested in dose-response had high values

Row | Structure (SMILES) | Percent Effect
1 | Cl.Cl.Cn1cc(C(=O)NCc2cncc3c2CCN(CC2CC2)C3)cn1 | 108.8%
2 | COCCC(=O)N1C[C@@H]2COC[C@]2(COCc2cccnc2)C1 | -10.08%
3 | CC(=O)NCC1CCN(c2cc(C)nc(-c3ccncc3)n2)CC1 | 110%
4 | CC1CN(C(=O)c2ccn(-c3cccc(Cl)c3)n2)CCO1 (centres undefined) | 3.639%
5 | Cn1cccc1CN1CCc2c(nc(-c3ccccn3)[nH]c2=O)C1 | 114.7%
6 | O=C(NCCC1=CCCCC1)C1CCCN(c2ccc3nncn3n2)C1 (centres undefined) | 4.301%
7 | COCCn1cc(C(=O)N2CCCC2c2cccc(F)c2)ccc1=O (centres undefined) | 1.276%
8 | CCc1nc(CN(C)C2CCN(Cc3cnc(C)cn3)C2)no1 (centres undefined) | 5.773%
9 | Cc1occc1C(=O)N1CCC2(CCN(Cc3cccs3)C2)CC1.O=C(O)C(F)(F)F | -0.4808%
10 | CC(C)c1noc(CCC(=O)N(CC2CCOC2)C2CC2)n1 (centres undefined) | 6.067%
11 | COc1ccc(F)c(-c2cc(C)nc(N)n2)c1 | -7.785%
12 | Cn1c(CCNc2nccnc2C#N)nc2ccc(F)cc21 | -0.9847%
13 | C[C@H]1CN2C[C@H](O)CC2CN1Cc1ccc2nccnc2c1.Cl (some centres undefined) | 75.9%
14 | O=C([C@@H]1C[C@@H]2CCN(C3CCOCC3)C[C@@H]2O1)N1CCOCC1 | 114%
15 | COc1c(C(=O)N2CCNC(=O)C2)cnc2c1c(C)nn2C | 124.2%
16 | CNC(=O)CCNC(=O)c1cc(Br)c2c(c1)OCCO2 | 13.5%
17 | Cc1nc(-c2cccc(N3CCC(N4CCCC(C#N)C4)CC3)c2)cs1 (centres undefined) | 9.753%
18 | CCc1cnc(C)nc1NCCc1nc(N)cc(O)n1 | 1.724%
19 | Cc1nc(CCNC(=O)C2CC(=O)N(C(C)(C)C)C2)sc1C (centres undefined) | 2.949%
20 | CN(CC1CCCO1)c1nc(-c2cccnc2)nc2c1CCNCC2 (centres undefined) | -5.842%
21 | CN1CCCC1CNC(=O)CCCOCc1ccccc1 (centres undefined) | -8.407%
22 | CN(C)CCO[C@H]1CN(Cc2ccco2)[C@@H]2COC[C@H]12.O=C(O)C(F)(F)F.O=C(O)C(F)(F)F | 94.89%

Row | Structure (SMILES) | Percent Effect
23 | CN(C)CC1(O)CCN(C(=O)c2cnc(-c3cccnc3)nc2)C1 (centres undefined) | -2.107%
24 | COCC(=O)N1C[C@@H]2COC[C@]2(COC)C1 | -5.007%
25 | CCN(CC)S(=O)(=O)N1CCCC(c2cccc(C(=O)O)c2)C1 (centres undefined) | 14.6%
26 | O=C(NCCN1CCOCC1)Nc1cc(F)ccc1-n1cccn1 | -8.933%
27 | CCC(CC)C(CNC(=O)Nc1ccc(C)cc1)N1CCOCC1 (centres undefined) | 4.516%
28 | Cc1c[nH]nc1C1CCCCN1C(=O)CC1(O)CCCCC1 (centres undefined) | 121.5%
29 | O=C(O)C(F)(F)F.O=C(O)C(F)(F)F.O=C(c1ccccn1)N1Cc2nccn2CC(CN2CCOCC2)C1 (centres undefined) | -3.585%
30 | COCCN1CCC2(CCN(C(=O)c3ccc(F)cc3)CC2)C1=O | 82.71%
31 | CN1CC(=O)N(c2cccc(F)c2)CC12CCN(CCO)C2.O=C(O)C(F)(F)F.O=C(O)C(F)(F)F (centres undefined) | 1.497%
32 | O=C(CCOCC(F)(F)F)NS(=O)(=O)c1cccnc1 | 3.556%
33 | Cc1ccc(C(=O)NCc2cccnc2N(C)C)s1 | 92.24%
34 | COc1nc2c(cc1C(=O)NCCCc1csc(N)n1)CCC2 | -5.437%
35 | COc1ccc(CN(Cc2cncn2C)CC2CCCO2)c(OC)c1.O=C(O)CC(O)(CC(=O)O)C(=O)O (centres undefined) | -9.808%
36 | CN(Cc1ccc(N2CCCCC2)cc1)Cc1noc(C(C)(C)C)n1 | 16.16%
37 | COC(=O)c1cccc(C(=O)N(C)Cc2cccc(O)c2)c1 | 112.7%
38 | CN1CCC(C(=O)N2CCN(Cc3cccc(Cl)c3)CC2)CC1=O (centres undefined) | 1.504%
39 | c1cc(CN2CCCC(c3ccnc4nccn34)C2)ccn1 (centres undefined) | 150%
40 | CCn1nc(C)c(NC(=O)c2cc(NC(=O)C(C)C)n(C)n2)c1C | 2.528%
41 | CCN(CC)C(=O)C1(NCc2nc(C)c(C)o2)CCCCC1 | -3.366%
42 | Cc1cc(NC(=O)N2CCOCC2)nn1-c1cccc(Cl)c1 | 1.002%
43 | Cc1nnc2n1CCN(C(=O)c1cc3cc(F)ccc3[nH]1)C2 | 87.27%
44 | COc1ccc(F)c(CN2CCCC3(CCN(C4CCOCC4)C3)C2)c1 (centres undefined) | -3.304%

Row | Structure (SMILES) | Percent Effect
45 | O=C(CN1CCNC1=O)N1CCc2nnc(-c3ccccc3)n2CC1 | -8.724%
46 | CCn1c(C)nnc1CN(C)C1CCN(CC2CCC2)C1 (centres undefined) | 111.4%
47 | CCC(CC)NC(=O)Cn1cc(-c2ccccc2)cn1 | 106.4%
48 | CCc1cnc(CN(C(C)=O)C2CCN(CCc3cccs3)C2)o1 (centres undefined) | 1.615%
49 | CC(C)OC(=O)N1C[C@H]2CC[C@@H]1CN(C(=O)c1ccccn1)C2 | 1.179%
50 | Cn1cccc1-c1cc(C(=O)N2CCCC2c2ccc(C(N)=O)s2)[nH]n1 (centres undefined) | -10.74%
51 | CC(NCc1cnc(C2CCC2)s1)c1cccc(-n2cccn2)c1 (centres undefined) | -14.57%
52 | CC1=N[C@@]2(CC[C@@H]3CN(Cc4ccccc4C)C[C@@H]32)C(=O)N1CC1CC1.O=C(O)C(F)(F)F | 101.1%
53 | CCOC(C(=O)N1CCn2c(nnc2C(C)C)C1)c1ccccc1 (centres undefined) | -0.6295%
54 | Cc1cc(CNc2ccc(C(F)(F)F)cc2)no1 | 98.51%
55 | Cc1ccc(-c2cn[nH]c2C2CCCN(c3nccc(N)n3)C2)cc1 (centres undefined) | 6.644%
56 | Cc1nc(N2CCN(C)CC2)ncc1C(=O)N1CC(C)(C)C(C)(O)C1 (centres undefined) | -4.468%
57 | Cc1ccc(C(=O)N2CCOCC2)cc1NCc1ccsc1 | -10.53%
58 | CNC(=O)[C@@H]1C[C@H]2CN(Cc3csc(C)n3)C[C@H]2N1C(C)C.O=C(O)C(F)(F)F.O=C(O)C(F)(F)F | 116.9%
59 | Cc1ccc(C(=O)N2CCC3(CCC(=O)N(CCN(C)C)C3)CC2)nc1 | 13.38%
60 | N[C@H]1CN(S(=O)(=O)c2cccnc2)C[C@@H]1C1CC1 | -0.9551%
61 | Cn1cc(CN2CCC[C@]3(C[C@H](Oc4ncccc4F)CO3)C2)cn1.O=C(O)C(F)(F)F.O=C(O)C(F)(F)F | 108.2%
62 | CC(C)NC(=O)[C@H]1C[C@@H]2[C@@H](C1)OCCN2CC1CC1.O=C(O)C(F)(F)F | -2.648%
63 | CCS(=O)(=O)NC1CCc2c(ccc(=O)n2CC2CC2)C1 (centres undefined) | 2.839%
64 | CC(CCn1cccn1)Nc1ccc(-c2nccn2C)nn1 (centres undefined) | -7.65%
65 | COC(=O)CN1CCN(c2nc3c(s2)c(C)nn3C)C(C)C1=O (centres undefined) | -10.29%
66 | Cc1nc[nH]c1-c1nc2cc(S(=O)(=O)N3CCCC3)ccc2n1C | -21.22%

Row | Structure (SMILES) | Percent Effect
67 | CCS(=O)(=O)NCCCNc1ncnc2cc(F)c(F)cc12 | -7.857%
68 | CCn1c(Cn2cncn2)nnc1C1CCN(C(=O)CCSC)CC1 | 0.8054%
69 | Cc1cc(C)n(CC(C)CNC(=O)N(C)Cc2cc(C)on2)n1 (centres undefined) | 9.156%
70 | Cc1nc(N2CCCCC2)ncc1-c1cc(=O)[nH]c(N2CCCC2)n1 | -11.82%
71 | CN1CCN(Cc2c[nH]cn2)CC12CCC(=O)N(CC1CC1)CC2 (centres undefined) | -17.33%
72 | CN1C(=O)CO[C@H](c2ccc(NC(=O)c3cccc(F)c3)cc2)[C@H]1CO | 11.75%
73 | CN(C)C(=O)Cc1ccc(-c2cccc3c2CCNC3)cc1 | 105%
74 | COc1ccc2c(c1)OCC(Cc1cnccc1N)C2 (centres undefined) | 13.35%
75 | CC(C)(C)n1cc(CNC2CCN(C(=O)c3ccncc3)CC2)cn1 | -2.234%
76 | Cc1nc(N(C)C)nc(N2CCC3(CC2)CNC(=O)O3)c1C | 97.26%
77 | O=C(O)C(F)(F)F.O=C(c1cnccn1)N1CC[C@@H]2CO[C@@H](CN3CCCC3)[C@@H]2C1 | -10.73%
78 | O[C@H]1Cc2ccccc2[C@H]1Nc1ncccc1C(F)(F)F | -3.306%
79 | CN(Cc1cc(C2CC2)[nH]n1)C(=O)c1cnn2ccn(C)c12 | 92.15%
80 | CCN(C)C(=O)C1(c2ccc(F)cc2F)CCC1 | -1.611%
81 | NC(=O)Nc1cccc(C(=O)N(Cc2ccncc2)C2CC2)c1 | 8.655%
82 | O=C(C[S+]([O-])Cc1cccc(F)c1)NC1CCCC1 (centres undefined) | -2.524%
83 | Cc1nc(CN2CCCC2c2[nH]ncc2C(=O)N(C)C)cs1 (centres undefined) | 135.6%
84 | CN1CCCN(C(=O)c2nc3c(n2C)CCN(c2ncccn2)C3)CC1 | 6.305%
85 | COc1cc(CNCCNC(=O)c2ccc(O)cc2)ccc1SC | -8.251%
86 | COc1ccc(OC)c(C(=O)N2CCC(Nc3cccnc3)CC2)c1 | 94.46%
87 | Clc1ccc2nncc(N3CCCCC3)c2c1 | -7.543%
88 | CC(C)c1nnc2n1CCN(CC(=O)N1CCc3ccccc3C1)C2 | 2.244%

Row | Structure (SMILES) | Percent Effect
89 | O=C(O)[C@@H]1CN(CCOCCO)C[C@H]1c1ccccc1 | -10.46%
90 | COCCN1CCN(CCCS(C)(=O)=O)CC1C (centres undefined) | 0.5325%
91 | Cc1cc(C)n(CCCC(=O)N2CC[C@H]3NCCC[C@]3(CO)C2)n1 | -1.122%
92 | Cc1ccsc1CNC1CCCc2c1cnn2C.Cl (centres undefined) | -3.429%
93 | CN1CCN(c2ncnc3c2CCN(c2ncc(F)cn2)CC3)CC1.O=C(O)C(F)(F)F | 6.683%
94 | Cc1nc(CN2CCO[C@H]3CN(C(=O)c4cscn4)C[C@H]32)cs1 | -19.39%
95 | COc1ccc2c(c1)C1(CCN(Cc3cccnc3)CC1)N(C)CC2.O=C(O)C(F)(F)F.O=C(O)C(F)(F)F.O=C(O)C(F)(F)F | 47.52%
96 | Clc1ccc(CN2CCC3(CC2)CC(c2cccnc2)=NO3)cc1 | 114.5%
97 | CCOCCNCC1CCN(CCO)CC1 | -14.57%
98 | CCCN1CCN(C(=O)c2cc3ccccc3cn2)[C@H]2CS(=O)(=O)C[C@H]21 | 0.5207%
99 | Cc1nnc2n1CCN(C(=O)c1cn(-c3ccc(F)cc3)nn1)C2 | 133.8%
100 | Cc1cccnc1CN(C)CC1(O)CCCN(CC2CCCCC2)C1=O (centres undefined) | 93.19%
101 | Cc1n[nH]c(C)c1CCNC(=O)Nc1ccc(S(C)(=O)=O)cc1 | 3.499%
102 | CCOc1cccc(CNC(C)c2ccc(-n3ccnc3)cc2)c1O (centres undefined) | -2.856%
103 | CCc1ncncc1C(=O)N1CCN(Cc2ccco2)CC1 | 2.127%
104 | CCN(C)C(=O)c1ncn2c(C3CCN(S(C)(=O)=O)CC3)ccnc12 | -14.84%
105 | O=C(NCc1ccccc1)N1CCC2(CC(=O)N(c3ccsc3)C2)C1 (centres undefined) | -8.501%
106 | CC(O)CC(C)(C)CNC(=O)NCc1cccc(-n2cncn2)c1 (centres undefined) | -1.907%
107 | COCCN1C(=O)CO[C@H]2CN(Cc3c[nH]nc3-c3ccccc3)C[C@@H]21 | -12.21%
108 | COC(=O)c1ccc(CNC2CC(=O)N(Cc3cccc(F)c3)C2)cc1 (centres undefined) | 2.767%
109 | O=C(O)C(F)(F)F.c1ccc(CN2CCc3ncnc(C4CC4)c3CC2)cc1 | 85.35%
